# Assay outcomes: PubChem, several laboratories
# FXIa inh mix – inhibitors of human coagulation factor XIa, pooled mixtures; inhibition, % at 5 µM; 62,000 tested, 0.19% active; purified FXIa, fluorogenic substrate;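 note: each value is inhibition by a whole ten-compound pool holding the compound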
# Calb biofilm kill – kills Candida albicans biofilms; C. albicans biofilm + clotrimazole, Alamar Blue; inhibition, % at 6 µM; 85,000 tested, 0.14% active; AID 834;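 active = inhibition above 20%; inactive = inhibition below 20%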;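 note: preformed 24 hr biofilms exposed to compound for 48 hr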
# FXIIa inh mix – blocks human factor XIIa in pooled compound mixtures | P00748 | purified FXIIa, fluorogenic substrate | inhibition, % at 5 µM | 62,000 tested, 0.2% active | AID 684
# TNAP act mid DEA – activators of human TNAP at intermediate phosphate acceptor; P05186; activation factor at 20 µM; purified TNAP, CDP-star luminescence, 100 mM DEA, 30 min; active compounds read high; scale: 0 levamisole-inhibited, 1 vehicle-only enzyme; 64,000 tested, under 10 active; AID 813;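 active = activation factor of at least 2 at 20 µM, relative to controls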
# D1 allo mod – allosterically modulates the human D1 dopamine receptor | B-score at 10 µM | P21728 | 58,000 tested, 5.9% active | AID 641 | HEK293 D1, CRE-luciferase, dopamine EC30 potentiation; actives deviate in either direction;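 active = luminescence count or its row- and column-corrected plate score outside the 99.7% band of the plate's sample wells, on either side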
# Target sequence (P21728 whole entry, looked up): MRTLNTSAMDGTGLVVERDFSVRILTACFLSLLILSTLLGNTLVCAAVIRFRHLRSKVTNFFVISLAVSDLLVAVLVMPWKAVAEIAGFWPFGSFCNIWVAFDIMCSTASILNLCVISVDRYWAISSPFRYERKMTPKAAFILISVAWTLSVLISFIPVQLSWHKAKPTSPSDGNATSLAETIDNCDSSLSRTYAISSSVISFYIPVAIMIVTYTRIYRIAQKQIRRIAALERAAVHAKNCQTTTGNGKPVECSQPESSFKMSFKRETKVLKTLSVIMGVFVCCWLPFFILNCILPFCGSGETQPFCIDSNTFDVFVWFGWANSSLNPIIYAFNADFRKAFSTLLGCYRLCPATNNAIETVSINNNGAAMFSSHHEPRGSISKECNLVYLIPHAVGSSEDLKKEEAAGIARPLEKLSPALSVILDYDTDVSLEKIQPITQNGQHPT
# HePTP inh – blocks human HePTP tyrosine phosphatase; recombinant HePTP phosphatase activity, OD absorbance; inhibition, % at 20 µM; 110,000 tested, 0.64% active; AID 521; in the data active = inhibition above about 50%
# Hits are given with their value; n = inactive; x = no result shown. The entries come from a sample that favours hits as a whole. Cut-off read from the data, not from the text of the source, unless noted: active = inhibition above about 20% (passing the limit was not always enough); inactive = the rest.
SMILES,FXIa inh mix,Calb biofilm kill,FXIIa inh mix,TNAP act mid DEA,D1 allo mod,HePTP inh
O=C(O)c1cc(N2C(=O)C=CC2=O)ccc1Cl,x,x,x,x,x,50
Cc1nnc(SCC(=O)N2c3ccccc3-c3c(ssc3=S)C2(C)C)s1,x,x,x,x,x,n
Nc1ccc(-c2nc3ccc(N)cc3o2)cc1,n,n,n,n,-3.1,n
COc1ccc([C@@H]2Sc3ccccc3N(CCN(C)C)C(=O)[C@@H]2OC(C)=O)cc1,n,n,n,n,-6.8,n
O=C1OC(c2ccc(Cl)cc2)=N/C1=C\c1ccccc1[N+](=O)[O-],x,x,x,x,x,n
Cc1c(C(=O)Nc2ccncc2)sc2nc(-c3ccc(F)cc3)cn12,n,32,n,n,-5.2,n
COc1cccc(N2C(=O)C(=O)/C(=C(\O)c3ccccc3)C2c2ccc(C)cc2)c1 (stereo unspecified),x,x,x,x,x,n
CN(C)/C=C/C=C/C(=O)c1ccc(/C=C/C=C/N(C)C)o1,x,x,x,x,x,103
O=C(CN1C(=O)CCC1=O)Nc1nc(-c2ccccn2)cs1,n,n,n,15,n,n
CCCCCCn1c(SCCOC)nc2c1c(=O)[nH]c(=O)n2C,n,x,n,n,9.38,n
Cn1cccc1-c1cc(C(=O)N/N=C/c2cccs2)[nH]n1,x,x,x,x,x,n
O=C(N/N=C\c1ccc([N+](=O)[O-])o1)c1nc(-c2ccccc2)cc(-c2ccccc2)n1,x,x,x,x,x,51
COC(=O)COn1c(SC(C)C)nc2ccccc2c1=O,x,n,x,x,x,x
CCn1c(SCC(=O)N2CCOCC2)nnc1-c1cccs1,20.9,n,n,n,n,n
CC(C)(C)C(=O)CC(=O)c1ccccc1,x,x,x,x,x,n
CCN1C(=S)SC(=O)C1=C1C=C(C)N(CCOC)C(C)=C1,n,n,n,n,-4,n
Cn1c(SCC(=O)NCc2ccc3c(c2)OCO3)nnc1-c1cccs1,n,n,n,n,n,n
COC(=O)c1cccc(-c2ccc(/C=C3\C(=O)N(c4ccc(S(N)(=O)=O)cc4)N=C3C)o2)c1,x,x,x,x,x,n
CCc1cccc(OCCCN2C(=O)NC(C)(C)C2=O)c1,x,82,x,x,x,x
COc1ccc(CNc2nc3c(c(=O)n(Cc4ccc(Br)cc4)c(=O)n3C)n2C)cc1,n,n,n,n,-2.7,n
O=C(/C=C/c1ccc(-c2cc(Cl)ccc2Cl)o1)c1ccco1,x,x,x,x,x,60
CCn1cc(C(=O)O)c(=O)c2cc(F)c(N3CCNCC3)nc21,n,22,n,n,n,n
Cc1cc(C)n(Cc2ccc(C(=O)O)cc2)n1,x,n,x,x,x,x
O=C1NC(=S)N/C1=C/c1ccc(-c2cc([N+](=O)[O-])ccc2Cl)o1,x,x,x,x,x,80
O=c1[nH]c2ccc(S(=O)(=O)Nc3ccc(-c4nnc5n4CCCCC5)cc3)cc2o1,n,n,n,n,-5.01,n
SMILES,FXIa inh mix,Calb biofilm kill,FXIIa inh mix,TNAP act mid DEA,D1 allo mod,HePTP inh
CCCCn1c(=O)[nH]c(=O)c2c1nc(CN1C(=O)c3ccccc3S1(=O)=O)n2CCC,n,n,n,n,9.8,n
CCCN(CCC)c1ccc(C2NC(=O)c3c(sc4c3CCN(C)C4)N2)cc1 (stereo unspecified),x,x,x,x,x,n
CCOC(=O)c1c(C)[nH]c(C(=O)CSc2ccccc2)c1C,n,n,n,n,-2.9,n
COC(=O)c1ccc(NC(=O)Cn2nc(C)c3ccccc3c2=O)cc1,x,x,x,x,x,69
CCn1c(=O)n(CCOC)c(=O)c2c3c(sc21)CCCC3,n,n,n,n,6.3,n
Cc1cc(C)n(-c2nc3c(c(=O)[nH]c(=O)n3C)n2Cc2ccc(F)cc2)n1,n,n,n,n,n,n
CN1C(=O)CC(N2CCN(C(=O)CN3CCCC3)CC2)C1=O (stereo unspecified),n,n,n,n,-2.7,n
CCOc1ccc(NC(=S)NC(NC(=O)N(C)C)C(Cl)(Cl)Cl)cc1 (stereo unspecified),x,x,x,x,x,n
Cn1c(=O)c2c(nc(NCc3ccc4c(c3)OCO4)n2Cc2ccccc2)n(C)c1=O,x,n,x,n,x,n
O=C(Nc1ccc(NC(=O)c2ccco2)nc1)c1ccccn1,n,n,n,n,-4.1,n
CN1CCN(CCCNC(=O)c2cc3c(-c4ccc(Cl)cc4)nn(C)c3s2)CC1,n,n,n,n,-2,n
O=C(Nc1ccncc1)c1cc2nc(-c3cccs3)cc(C(F)(F)F)n2n1,x,x,x,x,x,n
CC(=O)c1sc(NC(=O)C2COc3ccccc3O2)nc1C (stereo unspecified),n,n,n,n,-8.5,n
COc1ccc(C(=O)Nc2cc(C(F)(F)F)cc(C(F)(F)F)c2)cc1,x,x,x,x,x,104
O=C(O)c1ccc(S(=O)(=O)n2cnc3ccccc32)cc1,x,x,x,x,x,n
COc1ccc(C2CC(C(F)(F)F)n3nc(C(=O)NCc4c(C)nn(C)c4C)c(Cl)c3N2)cc1 (stereo unspecified),n,n,n,n,-3.1,n
O=c1c2c(nc3cc(-c4cccc(Cl)c4)[nH]n13)CCS2,x,x,x,x,x,n
O=C(c1csc2c1CCCC2)n1cccn1,45,x,n,n,n,n
Cc1nn(-c2ccccc2)c(C)c1/C=N/NC(=O)CSc1nc2ccccc2[nH]1,x,x,x,x,x,n
Cc1ccc(-n2[nH]c(=O)c(/C=c3/c(C)c(C#N)c4nc5ccccc5n4c3=O)c2O)cc1C,x,x,x,x,x,102
O=C(O)CCn1nnc(-c2cccs2)n1,n,x,n,n,n,n
CCC(Sc1nc(=O)cc(N)n1CCc1ccccc1)C(=O)Nc1cc(C)on1 (stereo unspecified),n,x,n,n,-5.1,n
C(=C\c1ccco1)/C=N/Nc1cccc2cccnc12,x,x,x,x,x,n
O=C1C2C3CCC(O3)C2C(=O)N1c1ccc(Cl)cc1 (stereo unspecified),x,x,x,x,x,n
Cc1cccc(NC(=O)Nc2cccc(F)c2)n1,n,x,n,n,n,n
SMILES,FXIa inh mix,Calb biofilm kill,FXIIa inh mix,TNAP act mid DEA,D1 allo mod,HePTP inh
COc1cccc(Nc2ccc3noc4c3c2C(=O)c2ccccc2-4)c1,x,x,x,x,x,n
Cc1ccc(Nc2nc(C3CC3)cs2)cc1,n,n,n,n,-4.9,n
Brc1ccccc1CN1CCN(Cc2ccncc2)CC1,x,x,x,x,x,n
O=C1c2ccccc2-c2ncnc3cccc1c23,n,n,n,n,12.7,n
CCCn1c(SCC(=O)N2CCCC2)nc2c1c(=O)n(C)c(=O)n2C,n,n,n,n,x,n
CCOC(=O)c1[nH]c2ccccc2c1NC(=O)C1CCCC1,n,n,n,n,6.9,n
O=C1NN(c2ccc(I)cc2)C(=O)/C1=C\c1ccc(F)cc1,x,x,x,x,x,104
O=C(Nc1ccc(Cl)cc1)Nc1ccc(S(=O)(=O)N2CCc3ccccc32)cc1,x,x,x,x,x,n
CC(C)NC(=O)c1cnn2c(C(F)(F)F)cc(-c3ccc(F)cc3)nc12,x,x,x,x,x,n
COC(=O)C1=C(C)N(C)C(C)=C(C(=O)OC)C1c1ccccc1OCc1ccccc1,x,x,x,x,x,n
COc1ccc(OC)c(C2C(C(=O)c3cccs3)=C(O)C(=O)N2CCN(C)C)c1 (stereo unspecified),n,n,n,n,n,n
COC(=O)CN1C(=O)/C(=C\c2cccc(O)c2)SC1=S,x,x,x,x,x,n
Nc1ccc2nc(-c3cccc(Cl)c3)oc2c1,x,x,x,x,x,n
CCOc1ccc(-n2nc3ccc(NC(=O)/C=C/c4ccco4)cc3n2)cc1,x,x,x,x,x,n
Cc1ccc2c(c1)-c1c(cnn1CC(=O)N1CCCN(Cc3ccccc3F)C1)CO2,n,n,n,n,-2.94,n
COc1ccccc1-n1c(=O)[nH]c2c(C(N)=O)nc(-c3cccnc3)nc21,n,n,n,n,18,n
Cc1ccc(C(=O)c2coc3ccc(O)c(CN4CCOCC4)c23)cc1,x,x,x,x,x,n
CCOc1ccc(-c2c(C)sc(N)c2C(=O)OC)cc1,x,x,x,x,x,n
